Structures are written as SMILES. A number with no mark means an inactive call. The source made the active and inactive calls. Cut-off read from the data, not from the text of the source, unless noted: active = inhibition above about 25%; inactive = the rest.

The text below walks through data of PubChem BioAssay.

For test [1], the target named is Nuclear receptor coactivator 3 (Homo sapiens) (UniProt Q9Y6Q9). Briefly: NCOA3 GAL4-fusion reporter inhibition – cell-based, luminescence, quadruplicate, confirmation (AID 588792;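 active = mean inhibition over 43.08%, the solvent-only control mean plus 3 SD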;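 note: 0% = DMSO treated cells and 100% = gossypol at 36 µM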). Particulars: HEK293 GAL4-SRC3 luciferase reporter, at 3.6 µM, stronger effect = higher value. For orientation: A reporter such as luciferase makes a cellular process visible.
Test [2] concerns transactivating tegument protein VP16 (Human herpesvirus 1), Gal4-VP16 luciferase reporter. Put plainly: repression of VP16-driven luciferase reporter – cell-based, luminescence, high throughput, counter-screen for SRC3 inhibitor project (AID 588794; in the data active = inhibition above about 30%). Particulars: mammalian cells, at 3.6 µM, stronger effect = higher value.
Test [3] deals with Nuclear receptor coactivator 1 (Homo sapiens) (UniProt Q15788). Put plainly: NCOA1 GAL4-fusion reporter inhibition – cell-based, luminescence, quadruplicate, confirmation (AID 588820;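 active = mean inhibition above 46.68%, the untreated control wells mean plus 3 SD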;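 note: 0% = DMSO wells and 100% = gossypol 36 µM treated wells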). Particulars: HEK293 GAL4-SRC1 luciferase reporter, at 3.6 µM, stronger effect = higher value.
Test [4] in a line: repression of VP16-driven luciferase reporter – cell-based, luminescence, high throughput, counter-screen for SRC1 inhibitor project (AID 588824). Particulars: cell-based VP16 transactivation luciferase luminescence; at 3.6 µM; stronger effect = higher value.

Sequence of Nuclear receptor coactivator 3 (Homo sapiens) (Q9Y6Q9 whole entry, looked up, the tested form may be a part): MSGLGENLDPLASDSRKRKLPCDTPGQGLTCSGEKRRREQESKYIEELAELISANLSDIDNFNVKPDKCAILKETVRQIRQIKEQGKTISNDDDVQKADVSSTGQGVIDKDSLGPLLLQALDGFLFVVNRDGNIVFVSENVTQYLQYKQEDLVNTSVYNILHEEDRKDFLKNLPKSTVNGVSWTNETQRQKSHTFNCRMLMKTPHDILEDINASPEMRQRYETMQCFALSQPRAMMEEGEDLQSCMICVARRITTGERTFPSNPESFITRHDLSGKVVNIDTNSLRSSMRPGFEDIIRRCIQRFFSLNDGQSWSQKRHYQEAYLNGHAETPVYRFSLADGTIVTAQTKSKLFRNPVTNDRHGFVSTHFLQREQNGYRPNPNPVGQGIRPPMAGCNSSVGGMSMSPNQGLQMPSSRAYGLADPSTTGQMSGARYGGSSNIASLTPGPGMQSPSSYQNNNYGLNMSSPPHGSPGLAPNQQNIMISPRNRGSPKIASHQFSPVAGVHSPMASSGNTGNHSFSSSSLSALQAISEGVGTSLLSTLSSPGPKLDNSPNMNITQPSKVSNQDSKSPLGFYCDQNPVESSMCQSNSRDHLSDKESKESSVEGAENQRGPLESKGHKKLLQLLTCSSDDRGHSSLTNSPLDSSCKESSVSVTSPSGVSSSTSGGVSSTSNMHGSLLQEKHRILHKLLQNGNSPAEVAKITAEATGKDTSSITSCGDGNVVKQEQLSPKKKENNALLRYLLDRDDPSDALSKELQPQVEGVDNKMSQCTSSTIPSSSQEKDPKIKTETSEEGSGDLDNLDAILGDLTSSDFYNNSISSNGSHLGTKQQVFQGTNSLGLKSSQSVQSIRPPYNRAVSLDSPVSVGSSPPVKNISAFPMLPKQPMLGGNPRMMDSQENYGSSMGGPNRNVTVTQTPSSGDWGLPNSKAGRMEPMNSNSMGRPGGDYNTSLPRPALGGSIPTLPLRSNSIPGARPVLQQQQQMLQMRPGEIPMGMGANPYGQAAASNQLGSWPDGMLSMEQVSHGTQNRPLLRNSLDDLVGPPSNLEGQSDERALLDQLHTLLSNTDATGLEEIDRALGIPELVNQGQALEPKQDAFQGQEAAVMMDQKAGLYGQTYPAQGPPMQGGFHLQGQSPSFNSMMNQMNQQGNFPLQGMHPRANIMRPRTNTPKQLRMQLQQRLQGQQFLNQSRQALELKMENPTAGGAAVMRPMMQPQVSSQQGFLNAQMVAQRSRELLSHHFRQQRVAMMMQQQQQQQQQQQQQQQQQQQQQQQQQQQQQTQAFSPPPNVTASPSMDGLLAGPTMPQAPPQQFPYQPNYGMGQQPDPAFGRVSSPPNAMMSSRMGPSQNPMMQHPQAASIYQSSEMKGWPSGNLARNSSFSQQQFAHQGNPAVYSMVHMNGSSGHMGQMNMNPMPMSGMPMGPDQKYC
Sequence of Nuclear receptor coactivator 1 (Homo sapiens) (Q15788 whole entry, looked up, the tested form may be a part): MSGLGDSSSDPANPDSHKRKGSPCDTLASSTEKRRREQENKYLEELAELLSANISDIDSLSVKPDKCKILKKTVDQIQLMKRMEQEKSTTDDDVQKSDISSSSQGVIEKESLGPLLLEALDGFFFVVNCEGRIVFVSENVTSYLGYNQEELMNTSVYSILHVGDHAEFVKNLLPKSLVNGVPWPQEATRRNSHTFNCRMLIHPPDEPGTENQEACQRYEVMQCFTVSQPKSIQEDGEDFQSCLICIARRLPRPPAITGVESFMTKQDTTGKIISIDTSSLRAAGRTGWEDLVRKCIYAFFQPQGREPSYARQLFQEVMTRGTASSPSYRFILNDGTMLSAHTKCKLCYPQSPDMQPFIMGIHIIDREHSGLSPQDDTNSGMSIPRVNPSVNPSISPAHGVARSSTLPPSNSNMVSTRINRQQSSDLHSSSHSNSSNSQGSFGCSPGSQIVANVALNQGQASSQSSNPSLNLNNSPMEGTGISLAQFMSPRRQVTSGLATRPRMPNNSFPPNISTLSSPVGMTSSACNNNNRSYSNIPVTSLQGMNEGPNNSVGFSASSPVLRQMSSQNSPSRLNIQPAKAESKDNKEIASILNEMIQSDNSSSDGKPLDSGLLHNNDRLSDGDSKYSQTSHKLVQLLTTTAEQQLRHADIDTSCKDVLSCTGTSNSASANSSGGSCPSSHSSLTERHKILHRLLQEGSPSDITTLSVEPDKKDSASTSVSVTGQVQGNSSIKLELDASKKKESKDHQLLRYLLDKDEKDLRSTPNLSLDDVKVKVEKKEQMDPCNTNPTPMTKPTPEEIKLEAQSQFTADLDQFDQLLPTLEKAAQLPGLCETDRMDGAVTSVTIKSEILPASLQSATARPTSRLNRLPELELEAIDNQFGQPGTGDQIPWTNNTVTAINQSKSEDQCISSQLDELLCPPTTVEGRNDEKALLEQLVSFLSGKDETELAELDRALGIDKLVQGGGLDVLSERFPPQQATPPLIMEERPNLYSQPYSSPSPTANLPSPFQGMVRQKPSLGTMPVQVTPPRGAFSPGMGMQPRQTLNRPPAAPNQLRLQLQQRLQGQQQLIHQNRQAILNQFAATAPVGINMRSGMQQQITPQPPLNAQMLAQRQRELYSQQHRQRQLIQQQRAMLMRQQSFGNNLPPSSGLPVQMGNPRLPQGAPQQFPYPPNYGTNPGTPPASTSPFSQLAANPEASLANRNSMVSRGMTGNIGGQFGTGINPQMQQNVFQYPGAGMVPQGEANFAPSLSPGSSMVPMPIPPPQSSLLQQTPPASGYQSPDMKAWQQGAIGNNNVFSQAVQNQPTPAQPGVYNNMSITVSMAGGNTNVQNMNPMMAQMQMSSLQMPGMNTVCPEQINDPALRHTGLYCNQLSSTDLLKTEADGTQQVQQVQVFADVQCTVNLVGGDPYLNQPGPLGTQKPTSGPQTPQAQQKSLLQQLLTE

Usually inhibition stands for the relative decrease from the control value, in per cent. `COc1cc(-c2cc3nc4ccccc4n3c(N)c2C#N)cc(OC)c1OC`: the inhibition was 14.5% in test [1], -16.8% in test [2], -42.6% in test [3] and -12.8% in test [4].

In the case of `Nc1ccc(-c2cnc(N)c(C(=O)c3cccnc3)n2)cn1`, the inhibition in test [1] was 85.8% (active); in test [2], 55.7% (active); in test [3], 74.3% (active); in test [4], 56% (active).

For `CCCc1c(C)nc2ccccc2c1SCCC#N`, the inhibition in test [1] is 29.6%; in test [2] it was 29%; in test [3], 39.6%; in test [4] it was 25.5% (active).

Take `COc1ccc(NC(=O)CN(C)C(=O)C2(c3ccccc3)CCCC2)cc1`: the inhibition in test [1] is 25.3%; in test [2] it was 8.28%; in test [3], 25.3%; in test [4], 4.02%.

For `Cc1ccc(-n2c(O)c(C=Nc3cc(C)on3)c3ccccc3c2=O)c(C)c1`, the inhibition in test [1] was 52.8% (active); in test [2], 39.9% (active); in test [3], 44.8%; in test [4] it was 35.7% (active).

As to `COc1cccc(CN(C)C(=O)c2ccc(OCC(=O)Nc3cccc(C(F)(F)F)c3)c(OC)c2)c1`, the inhibition in test [1] is 14.8%; in test [2] it was 34% (active); in test [3], 6.82%; in test [4], 35.6% (active).

On to `O=C(Nc1nc(-c2ccc(F)c(F)c2)cs1)c1ccc(OCC2CCCO2)cc1` (stereo not given), for which the inhibition was 7.06% in test [1], 36% (active) in test [2], 5.41% in test [3] and 39.4% (active) in test [4].

For `Cc1nc2c(o1)C(=O)c1ccccc1C2=Nc1ccccc1`, the inhibition in test [1] is 78.5% (active); in test [2], 94.3% (active); in test [3] it was 61.8% (active); in test [4] it was 79.1% (active).

Consider `CCN(CC)c1ccc(/C=N/NC(=O)CNC(=O)C2COc3ccccc3O2)c(O)c1` (stereo not given), for which the inhibition in test [1] is 24.4%; in test [2] it was 17.7%; in test [3] it was 8.85%; in test [4], 18.9%.

On to `O=[N+]([O-])c1cccc(C=NNc2ccc3ccccc3n2)c1O`, for which the inhibition in test [1] was -4.77%; in test [2], -23.2%; in test [3], -90.4%; in test [4], -49.2%.

`CCC(=O)c1ccc(Oc2nc3c(c(=O)n(C)c(=O)n3C)n2CC)cc1`: the inhibition is 26.3% in test [1], 19.6% in test [2], 29.4% in test [3] and 20.9% in test [4].

For the molecule `N#CC(c1ccc(Cl)cc1)c1ccc2c(C(F)(F)F)cc(C(F)(F)F)nc2n1` (stereo not given), the inhibition in test [1] was 62% (active); in test [2] it was 85.7% (active); in test [3], 32%; in test [4] it was 83.3% (active).

Take `Cc1cc(C(=O)NNc2ccc(F)cc2)no1`: the inhibition was 9% in test [1], 7.33% in test [2], -4.64% in test [3] and 8.26% in test [4].

In the case of `Oc1ccc(C=NNc2ccccn2)c(O)c1`, the inhibition is 76% (active) in test [1], -12.1% in test [2], 14.7% in test [3] and -1.88% in test [4].

As for `CC(C)c1nc(NCCO)c(C#N)c2c1CCCC2`, the inhibition in test [1] is 40%; in test [2] it was 30% (active); in test [3] it was 22.1%; in test [4] it was 35.1% (active).

As to `COc1cccc(/C=N/NC(=O)c2cc3c(OC)cccc3[nH]2)c1O`, the inhibition in test [1] is 28.5%; in test [2], 29%; in test [3], 37.1%; in test [4], 26% (active).

On to `N=c1c2c(-c3ccccc3)c(-c3ccccc3)n(Cc3ccccc3)c2ncn1CCCO`, for which the inhibition was 12% in test [1], 53.2% (active) in test [2], 42.6% in test [3] and 51% (active) in test [4].

Turning to `O=C(/C(=C/c1ccc(Cl)cc1)c1nc2ccccc2[nH]1)c1cccs1`, the inhibition in test [1] was 79.1% (active); in test [2], 61.9% (active); in test [3] it was 22.4%; in test [4], 49.5% (active).

For `CC(C)n1cnc2c(NCc3ccccc3)cc(N[C@H](C)CO)cc21`, the inhibition was 16.4% in test [1], 87.3% (active) in test [2], 35.6% in test [3] and 8.74% in test [4].

`COc1cccc(C(=O)Nc2nc(-c3ccc(S(=O)(=O)N4CCOCC4)cc3)cs2)c1`: the inhibition in test [1] was 3.89%; in test [2], 9.14%; in test [3] it was -19.1%; in test [4], -0.53%.

Consider `COc1cccc(-c2nnc3sc(C4CCCCC4)nn23)c1`, for which the inhibition is 64.5% (active) in test [1], 29.1% in test [2], 57.4% (active) in test [3] and 26.4% (active) in test [4].

`O=C(Nc1ccc(Cn2cccn2)cc1)c1ccc(COc2cccc(Br)c2)cc1`: the inhibition was 1.93% in test [1], 42.6% (active) in test [2], -34.7% in test [3] and 30.4% (active) in test [4].

On to `CCOc1cc(C(N)=O)cc(Br)c1OC`, for which the inhibition is 29.6% in test [1], 20.8% in test [2], 29.3% in test [3] and 14.2% in test [4].

As for `CCOC(=O)C(=Cc1cc(=O)c(OC)co1)C(=O)OCC`, the inhibition in test [1] was 48.6% (active); in test [2], 52.1% (active); in test [3], -0.65%; in test [4], 53.4% (active).

Regarding `Cc1nnsc1C(=O)N/N=C/c1ccc2ccccc2c1O`, the inhibition is 84.2% (active) in test [1], 71.3% (active) in test [2], 75% (active) in test [3] and 69.8% (active) in test [4].
